The values below come from PubChem BioAssay (NCATS).

Assay [1] can be described thus: Validation of Assay for Modulators of Lamin A Splicing (AID 1459; active = well fitted curve in the direction sought with a large enough effect in the signal ratio; the % refers to the signal ratio;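 note: cells exposed to compound for two days before reading; 0% is about no effect; ratio rise marks activators and ratio drop marks inhibitors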). A digest of the protocol:
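Splicing correction is reported by an EGFP-containing lamin A minigene in stably transfected S3 HeLa cells, while DsRed2 controls for viability and nonspecific signal. Cells are exposed to compounds for 48 hrs before the GFP over RFP ratio is taken.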

Assay [2] in a line: qHTS Assay for Lipid Storage Modulators (AID 1519; calls by dose curve; for activity change, negative = inhibition: % is set by controls: 0 for no effect and ±100 for the full control effect). The following applies: Drosophila S3 cells, BODIPY lipid droplet/cell ratio, laser cytometry, cells loaded with oleic acid. A digest of the protocol:
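Cells seeded at 5,000 per well were treated with compounds over a concentration series and loaded with oleic acid (400 uM, as added). Lipid droplet fluorescence (488 nm excitation, 500-530 nm channel) was read by laser-scanning cytometry and normalized to 20 uM Triacsin C.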
In general terms: qHTS replaces the single test concentration by a dilution series.

The target of assay [3] is DNA repair nuclease/redox regulator APEX1 (Homo sapiens) (UniProt P27695). In words: qHTS Validation Assay for Inhibitors of the Human Apurinic/apyrimidinic Endonuclease 1 (APE1) (AID 1705;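 note: TAMRA fluorescence gain over two minutes as APE1 cuts a quenched THF abasic duplex; % is set by controls: 0 for no effect and ±100 for the full control effect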). The method, boiled down:
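Endonuclease activity of human APE1 is followed as dequenching when the enzyme incises a tetrahydrofuran abasic site in a short duplex labelled 5'-TAMRA/3'-BHQ-2 (50 nM final), after 15 min enzyme–compound preincubation at room temperature.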

The nature of assay [4]: Counterscreen for APE1 Inhibitors: Fluorescent Dye Displacement Validation Assay (AID 1707).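 Note: plate controls were ThO with dsDNA and no compound for no effect and ThO without dsDNA for full effect.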 A digest of the protocol: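 Thiazole Orange displacement from dsDNA: 250 nM ThO with 50 nM TAMRA-labelled abasic-site (tetrahydrofuran) duplex in 50 mM Tris-HCl pH7.5, 50mM NaCl, 2 mM MgCl2, 0.01% Tween-20. Loss of endpoint fluorescence (ex 480 nm, em 540 nm) flags DNA binders.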
(In general: The purpose of a counterscreen is to sort out artefacts and off-target activity.)

Assay [5] addresses Endonuclease 4 (Escherichia coli (strain K12)) (UniProt P0A6C1). The experiment in a line: Counterscreen for APE1 Inhibitors: qHTS Validation Assay for Inhibitors of Endonuclease IV (AID 1708). Note: % is set by controls: 0 for no effect and ±100 for the full control effect. The method, boiled down:
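E. coli EndoIV at 2 nM final, preincubated 15 min at room temperature with compound, then 50 nM TAMRA/BHQ-2 THF abasic-site duplex added. Buffer: 50 mM Tris-HCl pH 7.5, 50 mM NaCl, 2 mM MgCl2, 1 mM DTT, 0.01% Tween-20. Kinetic fluorescence increase, third minus first read.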

The nature of assay [6]: qHTS for differential inhibitors of proliferation of Plasmodium falciparum line 7G8 (AID 1815).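 For activity change, negative = inhibition: plate controls were vehicle wells for no effect and reference inhibitor wells for full effect.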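 Note: parasite growth measured after three days of incubation.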 Note: potency is the fitted concentration of half-maximal effect.
Assay [7] is described as follows: qHTS for differential inhibitors of proliferation of Plasmodium falciparum line GB4 (AID 1816).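 For activity change, negative = inhibition: 0% = vehicle DMSO and -100% = reference inhibitor.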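 Note: parasite growth measured after 72 h incubation.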 Note: potency is the fitted concentration of half-maximal effect. The following applies: Potency: Plasmodium falciparum GB4 proliferation inhibition.
A short description of assay [8]: qHTS for differential inhibitors of proliferation of Plasmodium falciparum line 3D7 (AID 1876). Note: potency is the fitted concentration of half-maximal effect.
In assay [9] the target is Alpha-galactosidase A (Homo sapiens) (UniProt P06280). In words: Counterscreen for Glucocerebrosidase Inhibitors: qHTS Assay for Human alpha-Galactosidase at pH 4.5 (AID 992). Note: 0% is about no effect. The method, boiled down: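 Enzyme at 2 nM final was combined with compound (0.7 nM to 77 uM) and 80 uM 4-methylumbelliferyl alpha-D-galactopyranoside in 50 mM citric acid, 0.005% Tween-20, pH 4.5. After 20 min at room temperature, fluorescence was read (Ex 365/Em 440 nm); AC50 came from Hill fits.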

Assay [10] has as its target alpha-glucosidase (Oryza sativa, rice) (UniProt Q653V4). In words: Counterscreen for Glucocerebrosidase Inhibitors: qHTS Assay for Rice alpha-Glucosidase at pH 5.0 (AID 997).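 Note: 0% = full activity with enzyme and -100% = basal without enzyme.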 The method, boiled down:
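Rice alpha-glucosidase (4 nM final) with 400 uM 4-methylumbelliferyl-alpha-D-glucopyranoside in citrate buffer pH 5.0, 20 min at room temperature, stopped at pH 10; fluorescence 365/440 nm, compounds 0.7 nM–77 uM, AC50 from Hill fits.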

Where [11] appears, read: measured here: cell count channel max response.
Where [12] appears, read: measured here: lipid channel max response.

Where “and” joins values, the source holds several entries; their conditions need not be identical. Identical values can stand only once. Inconclusive results are not listed. Calls of active or inactive are those of the source. Unless noted, calls come from the whole dose curve; as a rule, active = well fitted curve in the direction sought with a large enough effect; inconclusive = small, poorly fitted or top-dose-only effect, or another doubt; inactive = no such curve, though single readings can be large; an effect the other way counts as inactive or inconclusive.

Sequence of Alpha-galactosidase A (Homo sapiens) (P06280 whole entry, looked up): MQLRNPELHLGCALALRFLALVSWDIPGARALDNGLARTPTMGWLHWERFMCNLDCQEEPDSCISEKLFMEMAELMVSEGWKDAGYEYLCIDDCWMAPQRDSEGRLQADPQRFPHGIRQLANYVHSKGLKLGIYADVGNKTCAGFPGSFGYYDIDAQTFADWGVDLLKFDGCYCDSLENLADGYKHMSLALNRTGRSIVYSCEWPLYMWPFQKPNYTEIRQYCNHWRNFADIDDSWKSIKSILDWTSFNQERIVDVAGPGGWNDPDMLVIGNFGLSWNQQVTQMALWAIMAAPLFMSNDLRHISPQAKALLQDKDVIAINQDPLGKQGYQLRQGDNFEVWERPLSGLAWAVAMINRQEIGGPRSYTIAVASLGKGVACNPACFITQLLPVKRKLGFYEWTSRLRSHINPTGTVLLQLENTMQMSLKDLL
Sequence of DNA repair nuclease/redox regulator APEX1 (Homo sapiens) (P27695 whole entry, looked up): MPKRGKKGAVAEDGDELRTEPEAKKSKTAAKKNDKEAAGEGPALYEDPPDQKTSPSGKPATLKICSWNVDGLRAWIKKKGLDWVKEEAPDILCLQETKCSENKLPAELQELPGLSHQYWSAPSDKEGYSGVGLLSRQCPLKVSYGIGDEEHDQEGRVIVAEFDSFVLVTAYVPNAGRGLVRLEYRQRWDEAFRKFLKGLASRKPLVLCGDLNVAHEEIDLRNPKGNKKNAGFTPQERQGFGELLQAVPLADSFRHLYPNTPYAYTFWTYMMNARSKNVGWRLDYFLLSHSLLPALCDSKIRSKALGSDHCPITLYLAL

In the case of `CCOC(=O)C1=C(C)NC(C)=C(C(=O)OC)C1c1cccc([N+](=O)[O-])c1` (configuration not stated), the compound was called inactive in assay [1] and in [4]. Moreover, the activity change, negative = inhibition in assay [2] (at 57.5 µM (top of the series)) was 1.63% (inactive). The max response in [2] (setting [11]) is -3.59%; in assay [2] (setting [12]), -4.4%. The Potency result in [3] and in [5] was “inactive” each time. Moreover, the Potency in assay [6] is 11.2 µM (active); in assay [7] it was 12.6 µM (active); in assay [8], 8.91 µM (active).
As for `CC(C)COCC(CN(Cc1ccccc1)c1ccccc1)N1CCCC1` (configuration not stated), the outcome in assay [1] and in [4] was inactive. Further, the activity change, negative = inhibition in assay [2] (at 57.5 µM (top of the series)) is 2.08% (inactive). Moreover, the results for the max response in [2] (setting [11]) and in assay [2] (setting [12]) were 20% and 26.2%, respectively. The Potency entry in [3], in [5], in assay [6], in assay [7] and in assay [8] was “inactive” each time.
Consider `N[C@@H](COP(=O)(O)O)C(=O)O`, for which the call in assay [9], in assay [10], in assay [1] and in assay [4] was inactive. The activity change, negative = inhibition in [2] (at 57.5 µM (top of the series)) is 3.29% (inactive) and -0.662% (inactive). Also, the max response in [2] (setting [11]) was 18.8% and -18.9%; in assay [2] (setting [12]), 26.3% and -20.3%. For the same compound, the Potency entry in assay [3], in assay [6], in assay [7] and in [8] was “inactive” throughout.
Take `Cc1nc2ccccn2c(=O)c1CCN1CCC(C(=O)c2ccc(F)cc2)CC1`: the compound was classed as inactive in [9], in assay [10], in assay [1] and in [4]. Further, the activity change, negative = inhibition in [2] (at 57.5 µM (top of the series)) was 16.1% (inactive). For the same compound, the max response in assay [2] (setting [11]) is 7.37%; in assay [2] (setting [12]), 24.1%. In addition, the Potency entry in [3] and in assay [5] was “inactive” in each case. Besides, the values for the Potency in assay [6], in assay [7] and in [8] were 7.94 µM (active), 11.2 µM (active) and 10 µM (active), respectively.
Take `COc1ccc(CCN(C)CCCC(C#N)(c2cc(OC)c(OC)c(OC)c2)C(C)C)cc1OC` (configuration not stated): the call in [1] and in assay [4] was inactive. Moreover, the Potency result in assay [3] and in assay [5] was “inactive” throughout. Further, the Potency was 7.08 µM (active) in [6], 6.31 µM (active) in assay [7] and 3.16 µM (active) in assay [8].
Regarding `CC1=C(C)C(=O)C(CCCCC#CCCCC#CCO)=C(C)C1=O`, the outcome in assay [9], in [10], in [1] and in [4] was inactive. Besides, the activity change, negative = inhibition in assay [2] (at 57.5 µM (top of the series)) is 1.13% (inactive). Further, the max response in [2] (setting [11]) was -22.7%; in assay [2] (setting [12]), -21.4%. Also, the Potency in assay [6] is 2.24 µM (active); in assay [7] it was 2.51 µM (active); in [8], 8.91 µM (active).
As to `CCCCNc1ccc(C(=O)OCCN(C)C)cc1`, the compound was called inactive in assay [9], in [10], in [1] and in assay [4]. Further, the activity change, negative = inhibition in assay [2] (at 25.7 µM (top of the series)) is 3.23% (inactive); in [2] (at 57.5 µM (top of the series)), 14.3% (inactive). Also, the max response in assay [2] (setting [11]) was -0.19% and 24.9%; in assay [2] (setting [12]) it was 3.57% and 43.3%. In addition, the Potency result in assay [3] and in assay [6] was “inactive” throughout.
Regarding `c1ccc2c(c1)CCCC2C1=NCCN1` (configuration not stated), the outcome in assay [1] and in [4] was inactive. In addition, the Potency result in [3], in [5], in [6] and in assay [8] was “inactive” each time.
As to `C#CCN(C)CCCOc1ccc(Cl)cc1Cl`, the call in [10], in assay [1] and in [4] was inactive. The activity change, negative = inhibition in assay [2] (at 25.7 µM (top of the series)) was -0.841% (inactive). For the same compound, the values for the max response in [2] (setting [11]) and in assay [2] (setting [12]) were -6.58% and -5.76%, respectively. The Potency entry in assay [3] and in [8] was “inactive” each time.
With `NC(N)=NC(=O)Cc1c(Cl)cccc1Cl`, the compound was classed as inactive in [9], in assay [10], in [1] and in assay [4]. The activity change, negative = inhibition in assay [2] (at 25.7 µM (top of the series)) was -2.29% (inactive); in assay [2] (at 57.5 µM (top of the series)), 1.08% (inactive). Also, the max response in assay [2] (setting [11]) is -10.4% and 9.91%; in assay [2] (setting [12]), -13.2% and 12.7%. The Potency entry in assay [3] and in assay [5] was “inactive” throughout. For the same compound, the Potency in assay [6] is 3.98 µM (active); in assay [7], 3.98 µM (active); in [8] it was 2.82 µM (active).
